From the supplement of paper PMC10849652
About 8,800 targets were measured; listed, in parts, are those with a hit and a random draw of the rest. About 0.5% of all pairs of compound and target were hits.

Legend:
Experiment in all cases: log2 fold change, soluble protein after heating vs DMSO (PISA); higher = thermal stabilisation; K562 lysate, 10 uM; active = over 0.2 and 3.5 SD of the protein, either way, in both replicates (recomputed)
[1] = compound: C1=CC=C(C=C1)[C@H](COC2=CC3=C(C=C2)NC(=O)N3)NC(=O)C4=CC=CN(C4=O)CC5=CC(=C(C=C5)F)F
In short: (§1)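 Log-two fold change in thermal stability relative to solvent controls is reported from duplicates. For each sample, crude K562 extract from dounce-homogenised pellets in PBS pH 7.4 with 1 mM MgCl2, at 1 mg/mL protein, was treated with 10 μM compound for 30 min. Aliquots heated for 3 min across 48°C-58°C were pooled, brought to 0.5% NP-40 at 4°C and cleared at 21,000xg for 90 min. The supernatant was quantified by TMTpro 16plex LC-MS/MS with channel sums equalised.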

[2] = compound: CC1=C(SC2=C1C(=N[C@H](C3=NN=C(N32)C)CC(=O)N)C4=CC=C(C=C4)Cl)C
In short: as §1

[3] = compound: CC1=C2C(=CC=C1)N=C(N(C2=O)C3=CC=CC=C3C)CN4C=NC5=C(N=CN=C54)N
In short: as §1

[4] = compound: Cc1sc2c(c1C)C(c1ccc(Cl)cc1)=N[C@@H](CC(=O)OC(C)(C)C)c1nnc(C)n1-2
In short: as §1

[5] = compound: c1ccc([C@@H]2C[C@H]2NC2CCNCC2)cc1
In short: as §1

Measured: log2 fold change

EIF2B4 isoform 2 (UniProt Q9UI10)
inactive: [1] -0.026 | [2] 0.04 | [3] 0.037 | [4] -0.007 | [5] 0.042

FADS3 (UniProt Q9Y5Q0)
inactive: [1] 0.021 | [2] 0.018 | [3] -0.227 | [4] -0.06 | [5] -0.115

EDC4 (UniProt Q6P2E9)
inactive: [1] -0.026 | [2] 0.005 | [3] 0.027 | [4] 0.008 | [5] 0.011

FDX2 (UniProt Q6P4F2)
inactive: [1] -0.039 | [2] 0.021 | [3] -0.012 | [4] 0.062 | [5] -0.05

FBXO38 (UniProt Q6PIJ6)
inactive: [1] -0.007 | [2] 0.094 | [3] 0.007 | [4] 0.068 | [5] 0.013

ENO1, A0A2R8YEM5
inactive: [1] 0.026 | [2] -0.096 | [3] -0.048 | [4] -0.028 | [5] -0.21

FKBP8 isoform 2 (UniProt Q14318)
inactive: [1] -0.061 | [2] 0.012 | [3] -0.023 | [4] -0.084 | [5] 0.043

EWSR1 isoform 5 (UniProt Q01844)
inactive: [1] 0.047 | [2] -0.024 | [3] -0.012 | [4] 0.053 | [5] 0.002

EXOC1 (UniProt Q9NV70)
inactive: [1] -0.011 | [2] 0.032 | [3] 0.013 | [4] 0.02 | [5] 0.068

FAM53B (UniProt Q14153)
inactive: [1] 0.044 | [2] -0.039 | [3] 0.055 | [4] -0.088 | [5] 0.022

EXOC6 (UniProt Q8TAG9)
inactive: [1] -0.035 | [2] -0.022 | [3] -0.006 | [4] 0.037 | [5] 0.151

GABPB1 isoform 3 (UniProt Q06547)
inactive: [1] 0.039 | [2] 0.052 | [3] -0.017 | [4] -0.024 | [5] -0.025

EPB41 (UniProt P11171)
inactive: [1] -0.004 | [2] -0.021 | [3] -0.023 | [4] 0.027 | [5] 0.032

GART (UniProt P22102)
Chain of UniProt P22102 (P22102 whole entry, looked up): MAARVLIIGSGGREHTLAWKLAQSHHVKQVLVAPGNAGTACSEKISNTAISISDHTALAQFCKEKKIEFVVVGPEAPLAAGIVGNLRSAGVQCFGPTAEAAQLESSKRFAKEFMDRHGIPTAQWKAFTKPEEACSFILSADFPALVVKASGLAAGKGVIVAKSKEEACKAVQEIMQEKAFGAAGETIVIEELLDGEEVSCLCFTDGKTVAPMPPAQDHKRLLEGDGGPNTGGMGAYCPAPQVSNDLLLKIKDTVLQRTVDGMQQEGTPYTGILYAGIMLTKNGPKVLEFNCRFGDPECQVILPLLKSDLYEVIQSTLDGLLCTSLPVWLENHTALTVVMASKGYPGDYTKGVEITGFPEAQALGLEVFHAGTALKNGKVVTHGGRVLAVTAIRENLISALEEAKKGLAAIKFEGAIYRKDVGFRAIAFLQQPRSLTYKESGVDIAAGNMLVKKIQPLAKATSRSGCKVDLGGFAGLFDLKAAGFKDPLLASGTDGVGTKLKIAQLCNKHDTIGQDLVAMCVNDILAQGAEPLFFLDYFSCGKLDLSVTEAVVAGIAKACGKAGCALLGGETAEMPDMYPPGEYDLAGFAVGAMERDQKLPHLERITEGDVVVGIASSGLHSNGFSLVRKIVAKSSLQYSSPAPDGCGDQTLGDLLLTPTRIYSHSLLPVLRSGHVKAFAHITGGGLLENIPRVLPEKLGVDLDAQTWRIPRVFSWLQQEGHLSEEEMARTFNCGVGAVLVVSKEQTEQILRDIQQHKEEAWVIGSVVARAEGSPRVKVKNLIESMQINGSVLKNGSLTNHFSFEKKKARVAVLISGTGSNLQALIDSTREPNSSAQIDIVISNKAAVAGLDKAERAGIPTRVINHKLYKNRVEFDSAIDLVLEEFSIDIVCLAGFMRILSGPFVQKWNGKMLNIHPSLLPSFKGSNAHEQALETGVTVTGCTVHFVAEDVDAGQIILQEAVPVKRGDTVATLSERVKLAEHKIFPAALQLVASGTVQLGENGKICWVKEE
inactive: [1] -0.04 | [2] 0.047 | [3] 0.011 | [4] 0.057 | [5] 0.042

FBRSL1, A0A3B3IRR3
inactive: [1] 0.002 | [2] 0.005 | [3] -0.021 | [4] 0.02 | [5] -0.028

FOXK1 (UniProt P85037)
inactive: [1] 0.022 | [2] 0.017 | [3] -0.001 | [4] 0.032 | [5] -0.009

ETHE1 (UniProt O95571)
inactive: [1] 0.008 | [2] 0.003 | [3] 0.008 | [4] 0.048 | [5] -0.147

FUBP3 (UniProt Q96I24)
inactive: [1] -0.052 | [2] 0.019 | [3] -0.007 | [4] -0.01 | [5] 0.011

EEF1AKNMT (UniProt Q8N6R0)
inactive: [1] -0.012 | [2] -0.073 | [3] 0.013 | [4] 0.018 | [5] 0.042

EIF2B5 (UniProt Q13144)
inactive: [1] -0.03 | [2] 0.007 | [3] 0.019 | [4] 0.023 | [5] 0.017

FARSA (UniProt Q9Y285)
Chain of UniProt Q9Y285 (Q9Y285 whole entry, looked up): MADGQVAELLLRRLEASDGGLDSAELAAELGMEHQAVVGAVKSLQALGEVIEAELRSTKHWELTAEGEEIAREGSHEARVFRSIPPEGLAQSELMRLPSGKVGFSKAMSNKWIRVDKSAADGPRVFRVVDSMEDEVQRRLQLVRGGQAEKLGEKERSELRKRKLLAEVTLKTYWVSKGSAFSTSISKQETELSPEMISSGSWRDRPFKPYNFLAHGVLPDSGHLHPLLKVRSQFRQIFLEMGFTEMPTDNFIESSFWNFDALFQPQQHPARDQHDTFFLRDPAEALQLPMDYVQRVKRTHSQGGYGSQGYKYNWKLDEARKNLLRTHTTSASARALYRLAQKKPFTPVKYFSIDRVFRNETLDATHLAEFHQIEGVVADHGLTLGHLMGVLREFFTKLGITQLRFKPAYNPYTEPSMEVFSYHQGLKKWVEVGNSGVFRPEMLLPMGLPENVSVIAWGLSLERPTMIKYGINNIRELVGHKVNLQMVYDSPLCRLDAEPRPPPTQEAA
inactive: [1] 0.028 | [2] 0.171 | [3] -0.003 | [4] -0.028 | [5] -0.009

DYNC1I2 isoform 5 (UniProt Q13409)
Chain of UniProt Q13409 (Q13409 whole entry, looked up): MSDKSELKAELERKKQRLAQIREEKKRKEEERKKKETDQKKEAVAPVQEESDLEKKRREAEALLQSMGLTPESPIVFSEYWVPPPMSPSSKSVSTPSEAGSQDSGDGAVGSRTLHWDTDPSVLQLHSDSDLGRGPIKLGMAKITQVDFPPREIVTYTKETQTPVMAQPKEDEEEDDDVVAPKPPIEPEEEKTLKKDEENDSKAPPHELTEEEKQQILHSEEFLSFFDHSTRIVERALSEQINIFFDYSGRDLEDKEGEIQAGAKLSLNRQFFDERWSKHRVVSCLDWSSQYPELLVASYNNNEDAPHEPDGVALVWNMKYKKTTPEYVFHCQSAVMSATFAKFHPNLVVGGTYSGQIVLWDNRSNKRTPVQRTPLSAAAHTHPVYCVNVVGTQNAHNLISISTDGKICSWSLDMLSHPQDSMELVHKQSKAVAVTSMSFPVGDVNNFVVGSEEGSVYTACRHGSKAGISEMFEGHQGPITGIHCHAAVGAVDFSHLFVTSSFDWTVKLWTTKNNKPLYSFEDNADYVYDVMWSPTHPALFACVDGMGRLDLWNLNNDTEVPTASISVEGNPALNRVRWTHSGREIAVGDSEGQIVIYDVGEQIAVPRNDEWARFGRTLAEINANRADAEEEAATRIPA
inactive: [1] 0.049 | [2] -0.03 | [3] -0.012 | [4] -0.018 | [5] 0.021

FADS1, A0A0A0MR51
inactive: [1] 0.071 | [2] -0.019 | [3] -0.027 | [4] -0.035 | [5] 0.013

ERLIN1 (UniProt O75477)
inactive: [1] -0.03 | [2] 0.039 | [3] 0.02 | [4] 0.029 | [5] -0.033

DYRK1A (UniProt Q13627)
inactive: [1] -0.019 | [2] 0.003 | [3] -0.014 | [4] 0.019 | [5] 0.031

FANCD2 isoform 1 (UniProt Q9BXW9)
inactive: [1] -0.002 | [2] 0.039 | [3] 0.012 | [4] -0.018 | [5] -0.054

ENO1 isoform 2 (UniProt P06733)
Chain of UniProt P06733 (P06733 whole entry, looked up): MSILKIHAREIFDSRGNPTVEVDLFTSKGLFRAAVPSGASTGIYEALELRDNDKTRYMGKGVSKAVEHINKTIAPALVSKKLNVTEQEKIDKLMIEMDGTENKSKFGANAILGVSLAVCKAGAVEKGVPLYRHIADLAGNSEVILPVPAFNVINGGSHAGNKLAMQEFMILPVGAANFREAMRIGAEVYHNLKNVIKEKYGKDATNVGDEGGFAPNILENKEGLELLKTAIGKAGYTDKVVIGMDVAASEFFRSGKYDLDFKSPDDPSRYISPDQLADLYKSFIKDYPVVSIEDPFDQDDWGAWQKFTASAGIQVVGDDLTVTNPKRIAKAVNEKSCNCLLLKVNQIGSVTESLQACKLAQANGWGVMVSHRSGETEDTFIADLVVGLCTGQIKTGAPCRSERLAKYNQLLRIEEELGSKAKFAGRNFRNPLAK
inactive: [1] 0.068 | [2] -0.145 | [3] 0.033 | [4] -0.062 | [5] -0.143

GATAD2A isoform 3 (UniProt Q86YP4)
inactive: [1] -0.01 | [2] -0.006 | [3] 0.032 | [4] -0.015 | [5] 0.036

ENGASE (UniProt Q8NFI3)
inactive: [1] 0.042 | [2] 0.017 | [3] 0.038 | [4] 0.017 | [5] -0.023

GGT7 (UniProt Q9UJ14)
inactive: [1] -0.138 | [2] 0.017 | [3] 0.103 | [4] -0.015 | [5] -0.048

FPGT (UniProt O14772)
inactive: [1] 0.007 | [2] -0.003 | [3] 0.07 | [4] -0.006 | [5] 0.104

ECI2 (UniProt O75521)
inactive: [1] 0.019 | [2] -0.005 | [3] 0.014 | [4] -0.009 | [5] -0.045

EEF1AKMT4 (UniProt P0DPD7)
inactive: [1] -0.061 | [2] 0.027 | [3] -0.036 | [4] 0.017 | [5] -0.063

GALK1 isoform 2 (UniProt P51570)
inactive: [1] 0.014 | [2] 0.027 | [3] 0.035 | [4] 0.006 | [5] 0.073

EDC3 (UniProt Q96F86)
inactive: [1] 0.036 | [2] 0 | [3] 0.028 | [4] 0.031 | [5] 0.008

ESRRA (UniProt P11474)
inactive: [1] 0.204 | [2] -0.018 | [3] 0.029 | [4] 0.046 | [5] 0.264

ETFRF1 (UniProt Q6IPR1)
Chain of UniProt Q6IPR1 (Q6IPR1 whole entry, looked up): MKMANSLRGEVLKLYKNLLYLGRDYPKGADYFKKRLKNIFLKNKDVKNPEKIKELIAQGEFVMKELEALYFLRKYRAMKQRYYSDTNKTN
inactive: [1] 0.021 | [2] 0.058 | [3] -0.031 | [4] -0.02 | [5] 0.066

ELF2 (UniProt Q15723)
inactive: [1] -0.162 | [2] -0.074 | [3] 0.044 | [4] -0.005 | [5] 0.013

FHOD1 (UniProt Q9Y613)
inactive: [1] -0.041 | [2] 0.006 | [3] 0.043 | [4] 0.029 | [5] 0.027

EPB41, A0A2R8Y6D0
inactive: [1] -0.052 | [2] 0.028 | [3] -0.071 | [4] 0.048 | [5] 0.11

EIF2D (UniProt P41214)
inactive: [1] -0.007 | [2] -0.012 | [3] 0.044 | [4] 0.003 | [5] 0.049

EPB41, A0A2R8Y783
inactive: [1] -0.056 | [2] -0.031 | [3] 0.142 | [4] -0.131 | [5] 0.033

EXOC4 (UniProt Q96A65)
inactive: [1] -0.001 | [2] 0.009 | [3] 0.016 | [4] 0.063 | [5] 0.054

GDPD1 (UniProt Q8N9F7)
inactive: [1] -0.047 | [2] 0.018 | [3] 0.117 | [4] 0.024 | [5] -0.036

EBP (UniProt Q15125)
inactive: [1] -0.011 | [2] -0.061 | [3] 0.022 | [4] 0.09 | [5] -0.141

FASTKD2 (UniProt Q9NYY8)
inactive: [1] -0.013 | [2] 0.044 | [3] 0.018 | [4] 0.017 | [5] 0.002

EIF2AK2 (UniProt P19525)
inactive: [1] 0.01 | [2] -0.002 | [3] -0.027 | [4] 0.216 | [5] 0.03

FIGNL1 (UniProt Q6PIW4)
Chain of UniProt Q6PIW4 (Q6PIW4 whole entry, looked up): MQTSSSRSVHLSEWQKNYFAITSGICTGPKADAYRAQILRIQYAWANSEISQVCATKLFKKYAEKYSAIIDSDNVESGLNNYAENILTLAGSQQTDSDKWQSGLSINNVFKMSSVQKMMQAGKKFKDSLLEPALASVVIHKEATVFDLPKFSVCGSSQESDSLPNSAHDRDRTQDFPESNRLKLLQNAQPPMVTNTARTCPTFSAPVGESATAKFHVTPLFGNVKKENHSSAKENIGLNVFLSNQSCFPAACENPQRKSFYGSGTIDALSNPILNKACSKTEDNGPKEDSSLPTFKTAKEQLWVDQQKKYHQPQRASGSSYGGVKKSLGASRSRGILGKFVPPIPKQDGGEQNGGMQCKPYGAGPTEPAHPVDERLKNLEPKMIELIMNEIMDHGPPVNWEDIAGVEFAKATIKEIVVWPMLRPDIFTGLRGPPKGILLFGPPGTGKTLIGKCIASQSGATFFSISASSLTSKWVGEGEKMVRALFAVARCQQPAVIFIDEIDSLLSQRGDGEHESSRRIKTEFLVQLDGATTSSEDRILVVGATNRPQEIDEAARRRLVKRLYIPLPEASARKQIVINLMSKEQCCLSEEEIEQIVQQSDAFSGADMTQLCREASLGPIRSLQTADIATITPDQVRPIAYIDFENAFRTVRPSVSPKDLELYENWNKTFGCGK
inactive: [1] -0.033 | [2] 0.01 | [3] 0.028 | [4] 0.051 | [5] 0.085

FAM118A (UniProt Q9NWS6)
Chain of UniProt Q9NWS6 (Q9NWS6 whole entry, looked up): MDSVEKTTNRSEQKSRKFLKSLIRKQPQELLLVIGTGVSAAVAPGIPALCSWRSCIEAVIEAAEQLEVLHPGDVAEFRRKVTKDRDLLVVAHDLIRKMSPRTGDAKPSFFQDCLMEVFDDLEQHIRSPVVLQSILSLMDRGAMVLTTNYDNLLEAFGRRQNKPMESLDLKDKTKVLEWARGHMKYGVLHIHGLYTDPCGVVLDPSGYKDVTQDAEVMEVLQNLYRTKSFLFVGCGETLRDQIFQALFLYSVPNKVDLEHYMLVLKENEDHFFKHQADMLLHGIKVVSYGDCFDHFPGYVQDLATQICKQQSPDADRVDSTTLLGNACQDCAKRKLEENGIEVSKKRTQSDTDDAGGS
inactive: [1] -0.028 | [2] -0.033 | [3] -0.021 | [4] -0.108 | [5] -0.015

FMNL1 isoform 3 (UniProt O95466)
Chain of UniProt O95466 (O95466 whole entry, looked up): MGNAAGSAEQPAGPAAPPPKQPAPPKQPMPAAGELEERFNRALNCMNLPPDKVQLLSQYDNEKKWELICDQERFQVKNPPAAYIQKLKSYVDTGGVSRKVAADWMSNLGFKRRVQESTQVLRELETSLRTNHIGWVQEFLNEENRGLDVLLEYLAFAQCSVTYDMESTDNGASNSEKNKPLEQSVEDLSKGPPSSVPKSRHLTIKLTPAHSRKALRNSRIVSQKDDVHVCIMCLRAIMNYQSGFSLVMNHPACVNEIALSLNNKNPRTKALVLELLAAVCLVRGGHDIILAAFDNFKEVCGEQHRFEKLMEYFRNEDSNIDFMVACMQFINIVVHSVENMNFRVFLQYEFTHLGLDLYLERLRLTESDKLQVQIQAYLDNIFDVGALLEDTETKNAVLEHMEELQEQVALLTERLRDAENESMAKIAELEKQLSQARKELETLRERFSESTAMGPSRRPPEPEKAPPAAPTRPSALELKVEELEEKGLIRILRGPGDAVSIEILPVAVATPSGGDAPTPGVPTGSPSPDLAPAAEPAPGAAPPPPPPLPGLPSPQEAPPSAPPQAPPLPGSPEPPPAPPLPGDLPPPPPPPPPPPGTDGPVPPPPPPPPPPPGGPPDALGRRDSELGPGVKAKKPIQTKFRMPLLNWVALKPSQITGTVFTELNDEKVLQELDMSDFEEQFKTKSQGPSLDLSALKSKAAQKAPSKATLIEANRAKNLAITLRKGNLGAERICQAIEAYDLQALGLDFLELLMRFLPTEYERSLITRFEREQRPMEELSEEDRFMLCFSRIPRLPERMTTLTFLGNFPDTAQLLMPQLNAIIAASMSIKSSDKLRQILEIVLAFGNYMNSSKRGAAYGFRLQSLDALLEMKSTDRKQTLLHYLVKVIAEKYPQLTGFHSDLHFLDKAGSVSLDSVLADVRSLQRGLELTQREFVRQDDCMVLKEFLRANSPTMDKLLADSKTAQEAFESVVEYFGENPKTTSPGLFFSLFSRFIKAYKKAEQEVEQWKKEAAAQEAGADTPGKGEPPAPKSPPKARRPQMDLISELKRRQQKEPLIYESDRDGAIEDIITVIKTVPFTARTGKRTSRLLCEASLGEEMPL
inactive: [1] 0.104 | [2] -0.01 | [3] 0.057 | [4] 0.027 | [5] 0.082

GGA2 (UniProt Q9UJY4)
inactive: [1] -0.055 | [2] 0.011 | [3] -0.085 | [4] 0.062 | [5] 0.032

GCN1 (UniProt Q92616)
inactive: [1] -0.046 | [2] 0.003 | [3] 0.019 | [4] 0.035 | [5] 0.063

EIF1 (UniProt P41567)
Chain of UniProt P41567 (P41567 whole entry, looked up): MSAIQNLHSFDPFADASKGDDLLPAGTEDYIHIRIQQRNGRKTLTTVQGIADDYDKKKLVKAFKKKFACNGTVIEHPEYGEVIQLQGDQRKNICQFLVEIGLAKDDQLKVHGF
inactive: [1] 0.146 | [2] -0.034 | [3] -0.031 | [4] -0.035 | [5] -0.114
